Most compounds without a hit are left out; they make up all but 7.9% or so of the library.
HCV inhibitor = blocks hepatitis C virus. 340,000 tested, 3.4% active. Potency, µM (doses to about 41.8 µM), inactives show at the top dose activity change, negative = inhibition, usual class: inhibitors. Huh7.5.1 HCVcc-Cre infection, luciferase reporter, 44 h; active = well fitted inhibition curve with a large enough effect; inconclusive = small, poorly fitted or top-dose-only effect, or another doubt; inactive = no such curve, though single readings can be large or run the other way; also: potency is read from the fitted curve at half-maximal effect
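Infectious HCV cell culture screen: compound-treated cells (1,000/well, pre-plated 4 h) are infected with HCVcc-Cre at roughly 0.5 moi and grown 44 h. Infection is quantified by luciferase signal after 15 min substrate incubation at room temperature.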
Lassa entry inh = blocks Lassa virus binding to or entry into cells; Lassa virus pseudotype entry inhibition, cell reporter; Potency, µM (top dose mostly 37.9 µM), for the others: at the top dose activity change, negative = inhibition, usual class: inhibitors; 300,000 tested, 1.2% active; calls by dose curve; tested in HEK293 cells; also: potency is read from the fitted curve at half-maximal effect; nearly all actives have a fitted effect of over 50% in size
Marburg entry inh = blocks Marburg virus binding to or entry into cells. Marburg virus pseudotyped entry inhibition, cell reporter. Potency, µM (titrated, usually from 37.8 µM), inactives show at the top dose activity change, negative = inhibition, hits mostly inhibitors. 300,000 tested, 1.8% active. AID 540276; calls by dose curve; tested in HEK293 cells; also: potency is read from the fitted curve at half-maximal effect
HCMV inh = inhibitors of human cytomegalovirus | HFF cells, HCMV-luciferase reporter, 72 h; hits give low values | activity change, negative = inhibition, % at 57.5 µM | 410,000 tested, 4.5% active | AID 1259415; in the data active = activity change below about -60%; inconclusive = no clear call, values can overlap the other calls; inactive = above about -39%
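HFF cells seeded 16 h at 37C, treated with compounds, infected with luciferase-reporter HCMV at MOI 1 PFU/cell; luciferase read at 72 h post infection, normalized to buffer-only and Salinomycin controls.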
FMDV antiviral = foot and mouth disease virus antiviral activity. FMDV antiviral cell-based qHTS. Potency, µM (top dose mostly 57.9 µM), for the others: at the top dose activity change, negative = inhibition, most hits filed as inhibitors. 410,000 tested, 1.2% active; calls by dose curve; tested in HEK293T cells; also: read-out not given here; potency is read from the fitted curve at half-maximal effect; nearly all actives have a fitted effect of over 45% in size
Starred values were filed as active, the others as inactive; ? = inconclusive; · = no result given; [ ] = remark or other dose. % is scaled to controls: 0 for no effect and ±100 for the full control effect.

SMILES	HCV inhibitor	Lassa entry inh	Marburg entry inh	HCMV inh	FMDV antiviral
CN(C)CCCN(C(=O)c1ccc2c(c1)OCCO2)c1nc2ccccc2s1	·	?	·	?	18%
Cc1ccc(N(C)S(=O)(=O)c2ccc3[nH]cc(C(=O)O)c(=O)c3c2)cc1C	·	23%[46.1 µM]	5%[46.1 µM]	100	-4%
CC(=O)Nc1ccc(NC(=O)c2nc(S(=O)(=O)Cc3cccc(C)c3)ncc2Cl)cc1	?	?	-13%[46.1 µM]	-101*	20µM*
CCOC(=O)c1ccc(NC(=O)CSc2nccn2-c2cc(C)cc(C)c2)cc1	·	27%[46.1 µM]	·	-1	?
CCOC(=O)C1(Cc2cccc(OC)c2)CCN(Cc2ccccc2)CC1	?	?	?	1	?
Cc1c(C(=O)OCc2ccccc2)[nH]c2c1C(=O)CC(c1ccco1)C2 (centres undefined)	?	·	·	·	-26%
COCCCNc1nnc(Cc2ccc(Cl)cc2)c(=O)[nH]1	-2%	·	·	-75*	-28%
COc1ccc(-c2cn3cc(C(=O)NN)ccc3n2)cc1	3%	?	?	-21	30%
COc1ccc(C)c2sc(N(CCN(C)C)C(=O)/C=C/c3cccs3)nc12	14µM*	·	·	?	-17%
CC1(C)Cc2nc3sc4c(N(CCO)CCO)ncnc4c3cc2CO1	9%	0%	4%	43	12%
COc1cc(Nc2nc(SCc3ccccc3Cl)nc3ccccc23)cc(OC)c1	·	14%[46.1 µM]	·	-18	-21%
CCN(CC)S(=O)(=O)c1ccc2c(c1)nc(CCC(=O)Nc1cccc(C(F)(F)F)c1)n2CC	?	?	11µM*	7	-10%
Fc1ccc(CNc2nc(-c3ccco3)cc(C(F)(F)F)n2)cc1	?	-21%	9.2µM*	-16	-28%
Cc1ccc(NC(=O)c2ccc(OCC3CCCO3)cc2)nc1 (centres undefined)	-25%	?	?	16	?
COc1ccccc1CCNC(=O)C1(c2cccs2)CCOCC1	·	-26%[46.1 µM]	·	-5	-3%
CC(C)c1ccc(/C=C2\SC(=S)N(CCC(=O)N3CCCCC3CCO)C2=O)cc1 (centres undefined)	-17%	·	·	-100*	11µM*
Cc1ccccc1-n1c(SCC(=O)N/N=C/C=C/c2ccccc2[N+](=O)[O-])nc2ccccc2c1=O	?	?	7.1µM*	?	20%
Cc1ccc(Cl)cc1Nc1nc(-c2sc(NC(=O)c3ccco3)nc2C)cs1	8.9µM*	·	·	?	1%
CC(=O)Nc1ccc(S(=O)(=O)N2CCN(CC(O)COc3ccc4ccccc4c3)CC2)cc1 (centres undefined)	-5%	-26%[14.3 µM]	6%	-87*	-94%
CS(=O)(=O)CCNCc1nc(-c2ccc3ncnc(Nc4ccc(OCc5cccc(F)c5)c(Cl)c4)c3c2)cs1	·	·	·	·	9%
CCOC(=O)c1c(CSc2ccccc2)n(C)c2cc(Br)c(O)c(CN(C)C)c12	?	?	?	-15	-26%
CCN1/C(=C/c2ccc3cc(C)ccc3[n+]2CC)Sc2cc(C)ccc21	2.5µM*	·	·	-100*	?
O=C(NCc1ccc(Cl)cc1)C1CCN(c2ncnc3c2nc2n3CCCCC2)CC1	·	16%[46.1 µM]	·	27	-11%
CC(c1ccon1)N(C)C(=O)c1cnn(-c2ncc3c(n2)-c2ccccc2CC3)c1C1CC1 (centres undefined)	·	·	·	·	25%
CCc1nn(CC(=O)NCCN(CC(C)C)CC(C)C)c(=O)c2cc3sc(C)cc3n12	·	·	2%[46.1 µM]	-11	-11%
SMILES	HCV inhibitor	Lassa entry inh	Marburg entry inh	HCMV inh	FMDV antiviral
O=C1CC2(CCN(C(=O)c3ccc(Cl)cc3)CC2)Oc2ccccc21	11%	-18%	-9%[46.1 µM]	-20	-25%
CCn1c(COc2c(C)cccc2C)nnc1SCC(=O)N1CCN(c2ccccc2)CC1	35µM*	?	?	?	?
Cc1nc(-c2cccc(NC(=O)c3ccc(Br)o3)c2)cs1	?	·	·	-33	26%
O=C(Nc1cccc(C(F)(F)F)c1)C1CCCN(S(=O)(=O)c2cccc3nsnc23)C1 (centres undefined)	·	-3%[46.1 µM]	-27%[46.1 µM]	12	?
O=c1c(-c2cc(-c3ccccc3)nc3c2COc2ccc(Cl)cc2-3)coc2ccccc12	·	7%[46.1 µM]	-3%[46.1 µM]	8	-2%
CCOC(=O)c1c(NC(C)=O)sc2c(OCC(O)CN(CC)CC)c(Br)ccc12 (centres undefined)	5.6µM*	2.5µM*	11µM*	-101*	14%
CCOC(=O)c1sc(N2C(=O)c3oc4cc(C)c(C)cc4c(=O)c3C2c2cccc(O)c2)nc1C (centres undefined)	·	21%[46.1 µM]	?	-5	2%
COc1ccc(N=C2C(=O)N3c4c(cccc42)C(C)=CC3(C)C)cc1	?	2%	?	-63*	?
CC(C)(C)OC(=O)N(Cc1ccccc1)Cc1ccc(OCc2cccc(NC(=O)C3CC3)c2)cc1	?	·	·	?	14µM*
CCOCc1c(C(=O)Nc2cc(OCC)c(N3CCOCC3)cc2OCC)oc2ccccc12	4%	-7%	2%[46.1 µM]	74	?
C[n+]1ccc2[nH]c3ccccc3c2c1	·	·	·	-12	-4%
OC1(C#Cc2c(-c3ccsc3)oc3ccc(N4CCOCC4)cc23)CCCCC1	5.6µM*	·	·	51	-32%
CCOc1cccc(/C=N/Nc2ccc(S(=O)(=O)N(CC)CC)cn2)c1O	?	?	?	-100*	0%
Nc1ccc(N2CCN(c3ccc(F)cc3)CC2)cc1	1%	?	3%[46.1 µM]	-60*	-4%
O=C(Nc1ccc(C(=O)O)cc1)Nc1ccc([N+](=O)[O-])cc1	-7%	3%	-2%	14	-6%
CCOC(=O)C(C)Sc1nc(-c2cccs2)ccc1C#N (centres undefined)	14µM*	-27%	-1%	47	-7%
O=C(CSc1oc(-c2ccco2)nc1S(=O)(=O)c1ccc(Cl)cc1)NCC1CCCO1 (centres undefined)	?	2%	-3%	-66*	·
CS(=O)c1ccccc1O (centres undefined)	17%	·	·	-24	-17%
COc1cc(CNC(C)c2ccccc2)cc(Br)c1OCc1ccccc1 (centres undefined)	?	?	7.9µM*	-31	0%
O=C(NCCc1ccc2c(c1)OCCO2)c1cccc(F)c1	?	2%	-18%	-73*	11%
CC1CCN(S(=O)(=O)c2ccc3c(c2)c(=O)c(C(=O)NC(C)c2ccccc2)cn3C)CC1 (centres undefined)	·	18%[46.1 µM]	4%[46.1 µM]	-10	-15%
COc1cc(OC)cc(C(=O)Nc2ccc(S(=O)(=O)N3CCCCC3c3cccnc3)cc2)c1 (centres undefined)	·	?	·	-68*	?
COc1ccc(C(=O)Nc2ccc(C(=O)N3CCOCC3)cc2)cc1OC	17%	·	-1%[46.1 µM]	15	42%
COC(=O)c1nc(-c2ccc3c(n2)C(=O)C(N)=C(OC)C3=O)c(N)c(-c2ccc(OC)c(OC)c2O)c1C	2.2µM*	?	?	?	?
COC(=O)[C@@H]1CCCN1C(=O)c1c(OC)cc(=O)n2c1CCN(Cc1ccc3c(c1)OCCO3)CC2	·	·	·	·	-6%
CCOC(=O)C1(CCOc2ccccc2)CCN(Cc2cccc(OC)c2)CC1	11µM*	·	·	1	-42%
COc1ccc(CC(=O)Nc2cc(-c3cn4cccnc4n3)ccc2OC)cc1	·	21%[46.1 µM]	·	-11	-6%
CCOc1cc2nc(-c3ccc(OC)c(OC)c3)nc(N3CC(C)OC(C)C3)c2cc1OC (centres undefined)	·	·	2%	·	·
Cc1cccc(C(=O)N2CCOc3ccc(CN(C)Cc4cc(C5CC5)n[nH]4)cc3C2)n1	·	·	·	·	-8%
COc1cccc(Cn2c(OC[C@H]3CCCO3)nc3c2c(=O)n(C)c(=O)n3C)c1	·	·	16%	·	·

Assay outcomes deposited in PubChem BioAssay by National Center for Advancing Translational Sciences (NCATS).
